Source: PubChem (National Center for Advancing Translational Sciences (NCATS))
GLS inhibitor: qHTS for Inhibitors of Glutaminase (GLS); GLS enzymatic activity, qHTS titration; Potency, µM (titrated, usually from 45.5 µM), for the others: top-dose activity change, negative = inhibition, actives largely listed as inhibitors; AID 624170, 2012; 410,000 tested, 0.21% active; Glutaminase kidney isoform, mitochondrial (Homo sapiens), O94925; note: % is set by controls: 0 for no effect and ±100 for the full control effect
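Enzyme dispensed in phosphate buffer (45 mM, pH 8.2, 0.02% Tween-20), compounds pinned in, then 1 mM L-glutamine solution and the glutamate oxidase–HRP–Amplex Red mix added; fluorescence read immediately and again after 30 min at room temperature.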
HP1b binding inh: HTS for Inhibitors of HP1-beta Chromodomain Interactions with Methylated Histone Tails; AlphaScreen HP1-beta / biotin-H3K9me3 peptide binding; 390,000 tested, 0.56% active; Chromobox protein homolog 1 (Homo sapiens), P83916; Potency, µM (series often up to 114 µM), for inactives: top-dose activity change, negative = inhibition, hits mostly inhibitors; note: nearly all actives have a fitted effect of over 70% in size
Target sequence (P83916 whole entry, looked up): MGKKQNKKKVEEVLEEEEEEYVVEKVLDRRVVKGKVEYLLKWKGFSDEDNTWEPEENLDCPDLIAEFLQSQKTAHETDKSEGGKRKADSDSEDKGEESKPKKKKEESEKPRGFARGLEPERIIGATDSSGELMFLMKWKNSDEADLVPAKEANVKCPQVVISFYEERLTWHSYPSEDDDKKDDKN
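AlphaScreen: HP1-beta (50 nM) preformed 30 min with biotin-H3(1-18)K9me3 peptide (50 nM) in PBS pH 7.4, 0.01% Tween-20. Compound added for 30 min at RT, then streptavidin donor/nickel chelate acceptor beads (10 ug/mL) for 30 min.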
BAZ2B block: qHTS Assay for Inhibitors of BAZ2B. Bromodomain adjacent to zinc finger domain protein 2B (Homo sapiens), Q9UIF8. Potency, µM (top dose mostly 114 µM), for inactives: top-dose activity change, negative = inhibition, usual class: inhibitors. 360,000 tested, 4.4% active. AID 504333, 2011. AlphaScreen BAZ2B-H3K14Ac peptide displacement; note: % is set by controls: 0 for no effect and ±100 for the full control effect; nearly all actives have a fitted effect of over 60% in size
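BAZ2B 50 nM plus b-H3(5-23)K14Ac 50 nM, PBS pH 7.4/0.01% Tween-20, 30 min RT; compound added (max 110 uM), 30 min RT; streptavidin donor/Ni-chelate acceptor beads 10 ug/mL final, 20 min dark; AlphaScreen read.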
JMJD2A Tudor: qHTS Assay for Inhibitors of JMJD2A-Tudor Domain | Lysine-specific demethylase 4A (Homo sapiens), O75164 | AlphaScreen JMJD2A-Tudor / H3K4me3 peptide binding | Potency, µM (highest dose often 114 µM), without a hit: top-dose activity change, negative = inhibition, hits mostly inhibitors | 390,000 tested, 4.4% active | AID 504339, 2011; note: % is set by controls: 0 for no effect and ±100 for the full control effect; nearly all actives have a fitted effect of over 50% in size
L3MBTL1 block: qHTS Assay for the Inhibitors of L3MBTL1 | Lethal(3)malignant brain tumor-like protein 1 (Homo sapiens), Q9Y468 | AlphaScreen L3MBTL1–H3K9me1 peptide binding | Potency, µM (top dose mostly 57.1 µM), for the others: top-dose activity, negative = inhibition, actives largely listed as inhibitors | 230,000 tested, 0.66% active; note: % is set by controls: 0 for no effect and ±100 for the full control effect; nearly all actives have a fitted effect of over 60% in size
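Read-out is AlphaScreen signal from streptavidin donor and nickel chelate acceptor beads (10 ug/mL final each) bridging L3MBTL1 (50 nM) and biotinylated K9-monomethylated H3(1-15) peptide (75 nM), after 30 min compound exposure at room temperature.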
G9a inh: qHTS Assay for Inhibitors of Histone Lysine Methyltransferase G9a | Potency, µM (highest dose often 102 µM), inactives show at the highest dose activity, negative = inhibition, hits mostly inhibitors | 350,000 tested, 8.8% active | G9a H3K9 monomethylation, AlphaScreen, 2 h | Histone-lysine N-methyltransferase EHMT2 (Homo sapiens), Q96KQ7; note: % is set by controls: 0 for no effect and ±100 for the full control effect; nearly all actives have a fitted effect of over 75% in size
Target sequence (Q96KQ7 913-1193 limits assumed): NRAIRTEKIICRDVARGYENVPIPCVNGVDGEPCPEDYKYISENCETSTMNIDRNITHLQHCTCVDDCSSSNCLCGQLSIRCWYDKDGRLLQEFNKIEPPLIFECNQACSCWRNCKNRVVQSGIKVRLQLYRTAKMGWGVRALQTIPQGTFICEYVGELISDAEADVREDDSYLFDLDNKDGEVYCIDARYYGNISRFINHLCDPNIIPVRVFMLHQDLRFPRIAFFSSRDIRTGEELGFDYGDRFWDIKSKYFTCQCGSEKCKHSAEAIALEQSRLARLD
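Compounds were preincubated with 20 nM G9a for 15 min, after which biotinylated H3K9 peptide (500 nM) and SAM (20 uM) started a 2 h room-temperature reaction. Monomethylated product was quantified by antibody-based AlphaScreen chemiluminescence.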
* = called active by the depositor; ? = inconclusive; nt = not tested or not shown; ! = not active in a repeat; [ ] = dose if it differs, or a comment. Sampled rows, rich in hits. Any-hit rate of the full collection: about 10%. Calls come from the whole dose curve; as a rule, active = well fitted curve in the direction sought with a large enough effect; inconclusive = small, poorly fitted or top-dose-only effect, or another doubt; inactive = no such curve, though single readings can be large; an effect the other way counts as inactive or inconclusive. Potency is the fitted concentration of half-maximal effect.

SMILES	GLS inhibitor	HP1b binding inh	BAZ2B block	JMJD2A Tudor	L3MBTL1 block	G9a inh
Cc1cccc(Nc2ncnc3c2cnn3C)c1C	-7%	3%	-1%	-20%	nt	4%[59 µM]
COc1ccc(-c2cnc(C)o2)cc1S(=O)(=O)Nc1ccc(F)cc1F	3%	41%	?	-17%	nt	3%[59 µM]
COc1ccccc1Cc1nc2ccccc2nc1SCC(=O)NCc1ccccc1Cl	-9%	35%[57 µM]	6%	-11%	nt	11%[59 µM]
Cc1ccc2c(c1)c(C)cc(=O)n2CCC(=O)O	16%	-16%	50µM*	89µM*	?	?
COc1ccc(-c2cc(=O)[nH]c(=S)[nH]2)cc1	-21%	37%	-36%	-13%	3%	50µM*
Clc1ccc(CN2CCN(/N=C/c3ccco3)CC2)cc1	-14%	?	?	?	nt	50µM*
Cc1ccc(/C=C2/SC(=S)N(c3ccc(S(=O)(=O)Nc4nccs4)cc3)C2=O)cc1	10%	?	?	?	nt	nt
CC1CC(=O)N(CC(=O)Nc2ccc(OC(F)(F)F)cc2)c2ccccc2S1 (stereo not given)	1%	36%	4%	2%	nt	-3%[59 µM]
Cn1cnnc1SCC(=O)c1ccc(OC(F)F)cc1	15%	17%	1%	32µM*	nt	?
Cn1nc(C(=O)NCc2ccccn2)c2ccccc2c1=O	3%	16%	?	22µM*	-2%	-5%[59 µM]
Cc1cc(C)n(-c2nc(N(c3ccccc3)c3ccccc3)nc(-n3nc(C)cc3C)n2)n1	-2%	-4%	-10%	?	4µM*	20%[59 µM]
Cc1ccc(CN2C(=O)C3(SCC(=O)N3c3ccc(C)c(C)c3)c3ccccc32)cc1 (stereo not given)	-16%	7%	?	-16%	nt	-53%[59 µM]
CCCOc1ccc(/C(O)=C2/C(=O)C(=O)N(CCCn3ccnc3)C2c2ccco2)cc1 (stereo not given)	3%	39%	-7%	?	-1%	nt
Cc1ccc(NC(=S)N(Cc2ccc(Cl)cc2)Cc2ccc(C(=O)O)cc2)cc1Cl	26%	-13%	-33%	-21%	nt	40µM*
COc1ccc(N2CCN(C(=O)COC(=O)Cc3cccc(OC)c3)CC2)cc1	-2%	-16%	-27%	-35%	?	40µM*
O=C(NCc1cccnc1)c1ccc(-c2cccc(Cl)c2Cl)o1	4%	3%	71µM*	-18%	-16%	nt
Clc1ccccc1-c1nn2c(-c3ccncc3)nnc2s1	-26%	?	0%	?	5%	3.2µM*
NNc1nc(Nc2ccc([N+](=O)[O-])cc2)nc(N2CCCCCC2)n1	7%	109%	28µM*	56µM*	-19%	nt
Cc1cccc(C(=O)NCCC(=O)Nc2nc(C)c(Cc3ccc4c(c3)OCO4)s2)c1	1%	17%	-28%	-5%	4%	3%[59 µM]
Cc1[nH]c(-c2ccc(F)cc2)cc1C(=O)N1CCN(c2ccccc2)CC1	10%	-29%	?	56µM*	nt	50µM*
Cc1nc(N2CCCCC2)sc1C(=O)c1ccc(SCCO)c([N+](=O)[O-])c1	?	?	40µM*	13µM*	nt	40µM*
CCN1C(=O)c2ccccc2C1Nc1cccc(OCCN2CCCCC2)c1 (stereo not given)	19%	nt	nt	nt	nt	nt
Cc1ccc(N2C(=O)C(Cl)=C(N3CCN(C)CC3)C2=O)c(C)c1	9%	52%	3%	-16%	7%	?
COc1ccc(CCNC(=O)COC(=O)c2cc(Cl)nc(Cl)c2)cc1	3%	33%	nt	1%	3%	nt
CCc1ccc2oc(-c3ccc(C)c(NC(=O)c4ccc(C#N)cc4F)c3)nc2c1	1%	29%	-4%	-14%	nt	5%[59 µM]
SMILES	GLS inhibitor	HP1b binding inh	BAZ2B block	JMJD2A Tudor	L3MBTL1 block	G9a inh
COc1ccc(-n2c(SCc3ccccc3F)nc3c([nH]c4ccccc43)c2=O)cc1OC	-10%	11%[57 µM]	-3%	-17%	nt	11%[59 µM]
O=C(Oc1ccc(Cl)c2cccnc12)N1CCCCC1	5%	19%	-3%	-16%	9%	-8%[59 µM]
COc1cc2sc3ccc(C#Cc4ccccn4)cc3c(=O)c2cc1OC	0%	31%	nt	?	nt	nt
C=C1CC2C3C=C(C)C4=CC(=O)CCC4(C)C3CCC2(C)[C@@]1(OC(C)=O)C(C)=O (stereo not given in full)	-16%	nt	nt	nt	nt	18µM*
O=C(COCc1cc(-c2ccc3c(c2)OCO3)on1)NCc1ccc(F)cc1	5%	25%	0%	5%	nt	0%[59 µM]
Cc1cccc(-n2c(CNC(=O)c3cccc([N+](=O)[O-])c3C)n[nH]c2=S)c1	2%	17%	nt	16µM*	nt	11µM*
COc1ccc2c(C)c(CCC(=O)NCCc3ccccc3OC)c(=O)oc2c1	-5%	11%	-2%	-24%	nt	4%[59 µM]
O=S(=O)(c1cccs1)N1CCN(CC(O)COc2cccc(Br)c2)CC1 (stereo not given)	-9%	?	79µM*	3.2µM*	nt	?
Cc1ccc(S(=O)(=O)N2CCOCC2)cc1C(=O)NCCN1C(=O)S/C(=C\c2ccccc2Cl)C1=O	3%	8%	-5%	-11%[57.1 µM]	-13%	-10%[59 µM]
CCOC(=O)c1cnc(-c2ccccc2O)nc1Cl	?	17%	?	18µM*	nt	45µM*
CCn1c(SCC(=O)Nc2ccc(C)cc2Br)nnc1-c1nonc1NC(C)=O	5%	57%	?	-17%	nt	-9%[59 µM]
CC(Oc1ccccc1F)C(=O)NCC1(N2CCOCC2)CCCCC1 (stereo not given)	7%	35%	-2%	-16%	nt	-3%[59 µM]
O=C(NC1CCCc2ccccc21)c1ccc2c(c1)sc1nc(-c3ccccc3)cn12 (stereo not given)	7%	34%	-19%	-10%	nt	-1%[59 µM]
c1ccc(-c2cnc(CSc3nnc4ccccn34)o2)cc1	-7%	31%	1%	-11%	30%[11.4 µM]	10µM*
CCn1cc(C(=O)NCc2ccc(F)cc2)c(=O)c2cc(S(=O)(=O)N(C)C)ccc21	6%	17%	nt	-17%	nt	-34%[59 µM]
CC(=O)c1cccc(NC(=S)NNC(=O)c2ccco2)c1	11%	33%	5%	3%	8%	35µM*
